Experimental data: PubChem BioAssay (Tox21)
Results filed as inconclusive are left out. The source made the active and inactive calls. Unless noted, calls follow the shape of the dose curve; as a rule, active = well fitted curve in the direction sought with a large enough effect in the repeat runs; inconclusive = weak or mixed curves; inactive = no such curve, though single readings can be large; an effect the other way counts as inactive or inconclusive.

Key:
[1] = qHTS assay to identify small molecule antagonists of the estrogen receptor alpha (ER-alpha) signaling pathway using the BG1 cell line in the presence of 0.1 nM 17-beta-estradiol - cell viability counter screen (AID 1259241); also: nearly all actives have a fitted effect of over 40% in size
How it was run: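 VM7Luc4E2, 4,000 cells/well, phenol red-free medium + 10% charcoal-stripped FBS; 24 hr plating; cpd + 0.1 nM E2 final, 22 hr 37C/5% CO2; CellTiter-Fluor 30 min, fluorescence.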

[2] = qHTS assay to identify small molecule antagonists of the androgen receptor (AR) signaling pathway using the MDA cell line in the presence of 0.5 nM R1881 - cell viability counter screen (AID 1259242); also: nearly all actives have a fitted effect of over 45% in size
How it was run: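 MDA-kb2 cells (human breast carcinoma, stably carrying MMTV-luciferase reporter) were exposed to compounds with 0.5 nM R1881 (final) for 16 hr at 37C, 0% CO2; viability then read as live-cell protease fluorescence (CellTiter-Fluor, 30 min) in the same wells.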

[3] = target: Androgen receptor (Homo sapiens) (UniProt P10275); assay: qHTS assay to identify small molecule antagonists of the androgen receptor (AR) signaling pathway using the MDA cell line in the presence of 0.5 nM R1881 (AID 1259243); also: nearly all actives have a fitted effect of over 50% in size
How it was run: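 MDA-kb2 human breast carcinoma cells carrying an MMTV-luciferase reporter (AR- and GR-responsive) were plated, rested 5 hr at 37C, dosed with compounds, then stimulated with 0.5 nM R1881 (final) for 16 hr; luminescence was read after ONE-Glo.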

[4] = target: Estrogen receptor (Homo sapiens) (UniProt P03372); assay: qHTS assay to identify small molecule antagonists of the estrogen receptor alpha (ER-alpha) signaling pathway using the BG1 cell line in the presence of 0.1 nM 17-beta-estradiol (AID 1259244); also: nearly all actives have a fitted effect of over 50% in size
How it was run: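 VM7Luc4E2 cells (endogenous full-length ER-alpha, stable 4xERE-luciferase) were grown 5 days in phenol red-free medium with charcoal-stripped FBS, then exposed 22 h at 37C to compounds plus 0.1 nM (final) 17beta-estradiol; ONE-Glo luminescence read-out.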

[5] = qHTS assay to identify small molecule HDAC inhibitors (AID 1259364); also: top concentration of the series differs between compounds; nearly all actives have a fitted effect of over 45% in size
How it was run: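 Wild-type HCT-116 cells were plated overnight, exposed to compounds for 2 h at 37 °C, then given HDAC-Glo class I/II luminogenic reagent for 30 min at room temperature before luminescence was read.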

[6] = qHTS assay to identify small molecule HDAC inhibitors - cell viability counter screen (AID 1259365); also: series mostly up to about 92 µM; nearly all actives have a fitted effect of over 50% in size
How it was run: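 Luminescence from CellTiter-Glo, developed 30min at room temperature, reports viability of wild-type HCT-116 cells treated 2hr with compounds at 37 C and 5% CO2 after overnight plating.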

[7] = qHTS assay to identify small molecule agonists of the sonic hedgehog signaling (Shh) pathway - cell viability counter screen (AID 1259366); also: nearly all actives have a fitted effect of over 50% in size
How it was run: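 Cytotoxicity counter screen run in the same wells as the Shh reporter assay. NIH/3T3 cells carrying a Gli1 response element–driven luciferase were treated with DMSO-dissolved compounds for 24hr, and live-cell protease activity was measured with CellTiter-Fluor.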

[8] = qHTS assay to identify small molecule antagonists of the sonic hedgehog signaling (Shh) pathway - cell viability counter screen (AID 1259367); also: nearly all actives have a fitted effect of over 55% in size
How it was run: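 After a 4 hr settling period, 3T3 Gli1-Luc cells were treated with DMSO-dissolved chemicals and conditioned medium, kept 24 hr at 37C in 5% CO2, and assayed for viability by CellTiter-Fluor fluorescence following 1 hr reagent incubation.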

[9] = qHTS assay to identify small molecule agonists of the sonic hedgehog signaling (Shh) pathway (AID 1259368; calls by dose curve; also: series mostly up to about 92 µM; nearly all actives have a fitted effect of over 15% in size)
How it was run: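 NIH/3T3-derived 3T3Gli1-Luc cells carrying a stably integrated Gli1 response element–firefly luciferase reporter were plated, left 4 hr at 37 C, then given compounds in DMSO for 24 hr. Luminescence was read 30 min after adding luciferase reagent.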

[10] = qHTS assay to identify small molecule antagonists of the sonic hedgehog signaling (Shh) pathway (AID 1259369; calls by dose curve; also: nearly all actives have a fitted effect of over 45% in size)
How it was run: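 NIH/3T3-derived 3T3Gli1-Luc cells with stably integrated Gli1-Luc reporter were preincubated 4hr at 37 C, then given compounds in DMSO plus Shh conditioned medium and incubated 24hr. Firefly luciferase luminescence read after 30min reagent at room temperature.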

[11] = target: Estrogen receptor beta (Homo sapiens) (UniProt Q92731); assay: qHTS assay to identify small molecule agonists of the estrogen receptor beta (ER-beta) signaling pathway (AID 1259377; active = well fitted activation curve with a large enough effect in the signal ratio in the repeat runs, not every such curve was filed as active; the % refers to the signal ratio)
How it was run: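 HEK293T ER-beta-UAS-bla; 2% charcoal-stripped FBS; cells pre-incubated 6 hr, compound 16 hr, 37C/5% CO2; LiveBLAzer B/G FRET substrate 2 h RT; fluorescence intensity read.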

[12] = target: Estrogen receptor beta (Homo sapiens) (UniProt Q92731); assay: qHTS assay to identify small molecule antagonists of the estrogen receptor beta (ER-beta) signaling pathway (AID 1259378; active = well fitted inhibition curve with a large enough effect in the signal ratio in the repeat runs, not every such curve was filed as active; the % refers to the signal ratio)
How it was run: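 ER-beta-UAS-bla HEK293T (GripTite) cells in 2% charcoal-stripped FBS medium were preincubated 6 hr at 37C, dosed with compound, then stimulated with 1 nM E2 (final) for 16 hr; beta-lactamase reporter read by B/G FRET fluorescence after 2 hr substrate loading.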

[13] = qHTS assay to identify small molecule agonists of the androgen receptor (AR) signaling pathway in the presence of an antagonist - cell viability counter screen (AID 1259379); also: series mostly up to about 92 µM; nearly all actives have a fitted effect of over 25% in size
How it was run: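 MDA-kb2 human breast carcinoma cells (stable MMTV-luciferase, AR/GR responsive) were seeded 3,000 cells/well, pre-incubated 5 hr at 37C without CO2, then given 3.0uM nilutamide and compounds at 15 concentrations for 16 hr. Viability was read by CellTiter-Fluor fluorescence.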

[14] = qHTS assay to identify small molecule agonists of the estrogen receptor beta (ER-beta) signaling pathway - cell viability counter screen (AID 1259380); also: nearly all actives have a fitted effect of over 30% in size
How it was run: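 ER-beta-UAS-bla HEK293T cells in medium with 2% charcoal-stripped FBS were preincubated 6 hr at 37C, dosed with compound in DMSO for 16 hr, then after the bla read, CellTiter-Glo was added for 30 min at room temperature; luminescence recorded.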

[15] = qHTS assay to identify small molecule antagonists of the estrogen receptor beta (ER-beta) signaling pathway - cell viability counter screen (AID 1259382); also: series mostly up to about 92 µM; nearly all actives have a fitted effect of over 55% in size
How it was run: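 ER-beta-UAS-bla HEK293T cells (2,000/well, 2% charcoal-stripped FBS) were pre-incubated 6 hr at 37C, then given compound plus 1nM final 17-beta-estradiol for 16 hr. Viability was read in the same wells by CellTiter-Glo luminescence after 30 min at room temperature.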

[16] = target: Estrogen receptor (Homo sapiens) (UniProt P03372); assay: qHTS assay to identify small molecule agonists of the estrogen receptor alpha (ER-alpha) signaling pathway in the presence of an antagonist (AID 1259383; calls by dose curve; also: top concentration of the series differs between compounds; nearly all actives have a fitted effect of over 15% in size)
How it was run: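 VM7Luc4E2 cells (endogenous full-length ER-alpha, 4×ERE-luciferase) were precultured 5 days in phenol red-free medium with 10% charcoal-stripped FBS, given 10.0nM ICI-182,780 (final), then treated with compounds at 15 concentrations for 22hr at 37C; luminescence read with ONE-Glo.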

[17] = qHTS assay to identify small molecule agonists or antagonists of the thyroid stimulating hormone receptor (TSHR) signaling pathway - wild type cell line counter screen (AID 1259384; calls by dose curve)
How it was run: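 Wild-type HEK293 cells were plated 18 h at 37 C/5% CO2, pin-dosed with compound plus Ro20-1724 medium, held 30 min at room temperature, then given cAMP-d2 and anti-cAMP-cryptate; fluorescence was read after 1 h. Fifteen concentrations, triplicate.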

[18] = target: Thyrotropin receptor (Homo sapiens) (UniProt P16473); assay: qHTS assay to identify small molecule antagonists of the thyroid stimulating hormone receptor (TSHR) signaling pathway (AID 1259385; calls by dose curve; also: nearly all actives have a fitted effect of over 20% in size)
How it was run: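 TSHR-HEK293 cells were plated and held 18 h at 37C/5% CO2, then given compound plus Ro20-1724 and stimulated with TSH at 1.5 ng/mL final. After 30 min at room temperature, cAMP was detected with cAMP-d2/anti-cAMP-cryptate (1 h) by fluorescence.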

[19] = target: Androgen receptor (Homo sapiens) (UniProt P10275); assay: qHTS assay to identify small molecule agonists of the androgen receptor (AR) signaling pathway in the presence of an antagonist (AID 1259381; calls by dose curve; also: nearly all actives have a fitted effect of over 15% in size)
How it was run: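 MDA-kb2 human breast carcinoma cells carrying an MMTV-luciferase reporter (AR- and GR-responsive) were treated with compounds at 15 concentrations plus 3.0uM final nilutamide for 16hr at 37C without CO2; luminescence was read after ONE-Glo addition.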

[20] = qHTS assay to identify small molecule phospholipidosis (PLD) inducers (AID 1259344; active = well fitted curve in the direction sought with a large enough effect; an effect the other way counts as inactive or inconclusive)
How it was run: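 HepG2 cells grown on collagen I take up LipidTOX Red while exposed to compound for 24 h; after fixation they are imaged at 20x and pit metrics are extracted.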

Measured: Potency

Estrogen receptor (Homo sapiens), sequence (P03372 whole entry, looked up): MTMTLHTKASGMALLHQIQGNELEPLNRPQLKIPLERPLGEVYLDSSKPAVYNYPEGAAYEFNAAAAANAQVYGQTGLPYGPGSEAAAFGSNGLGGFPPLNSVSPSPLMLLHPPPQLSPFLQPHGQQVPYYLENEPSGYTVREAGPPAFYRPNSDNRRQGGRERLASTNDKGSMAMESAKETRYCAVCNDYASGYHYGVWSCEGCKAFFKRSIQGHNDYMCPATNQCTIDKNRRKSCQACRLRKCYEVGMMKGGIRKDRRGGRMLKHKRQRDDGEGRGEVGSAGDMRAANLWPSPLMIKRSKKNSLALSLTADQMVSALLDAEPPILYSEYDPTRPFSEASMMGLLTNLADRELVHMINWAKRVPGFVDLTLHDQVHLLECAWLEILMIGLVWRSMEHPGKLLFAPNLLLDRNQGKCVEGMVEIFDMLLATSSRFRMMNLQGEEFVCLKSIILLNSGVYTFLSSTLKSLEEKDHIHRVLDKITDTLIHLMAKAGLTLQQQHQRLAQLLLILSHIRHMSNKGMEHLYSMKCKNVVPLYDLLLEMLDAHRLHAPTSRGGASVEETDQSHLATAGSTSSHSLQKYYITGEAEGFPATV
Androgen receptor (Homo sapiens), sequence (P10275 whole entry, looked up): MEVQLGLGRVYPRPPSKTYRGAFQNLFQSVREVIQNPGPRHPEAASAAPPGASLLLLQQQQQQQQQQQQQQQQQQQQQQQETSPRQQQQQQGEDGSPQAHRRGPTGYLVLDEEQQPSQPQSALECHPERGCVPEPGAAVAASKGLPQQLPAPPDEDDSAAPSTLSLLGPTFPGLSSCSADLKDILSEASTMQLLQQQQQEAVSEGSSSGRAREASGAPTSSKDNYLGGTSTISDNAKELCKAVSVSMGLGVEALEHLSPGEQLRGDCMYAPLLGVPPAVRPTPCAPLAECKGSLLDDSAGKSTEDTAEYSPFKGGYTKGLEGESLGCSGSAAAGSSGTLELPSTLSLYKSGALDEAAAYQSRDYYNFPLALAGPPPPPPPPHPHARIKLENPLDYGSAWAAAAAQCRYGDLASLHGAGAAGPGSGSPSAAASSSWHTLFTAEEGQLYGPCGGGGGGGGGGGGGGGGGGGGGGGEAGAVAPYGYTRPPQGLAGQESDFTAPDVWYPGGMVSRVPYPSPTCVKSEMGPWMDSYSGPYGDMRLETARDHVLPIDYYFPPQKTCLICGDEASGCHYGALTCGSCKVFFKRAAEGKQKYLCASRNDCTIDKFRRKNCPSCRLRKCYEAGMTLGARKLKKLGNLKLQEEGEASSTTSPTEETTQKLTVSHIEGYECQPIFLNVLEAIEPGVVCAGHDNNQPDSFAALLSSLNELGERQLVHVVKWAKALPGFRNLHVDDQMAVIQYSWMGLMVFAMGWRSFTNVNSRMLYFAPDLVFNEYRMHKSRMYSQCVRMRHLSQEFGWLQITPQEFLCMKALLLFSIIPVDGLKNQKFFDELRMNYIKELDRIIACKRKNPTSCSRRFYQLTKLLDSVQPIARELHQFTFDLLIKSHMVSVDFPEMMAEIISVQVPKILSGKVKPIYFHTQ
Estrogen receptor beta (Homo sapiens), sequence (Q92731 whole entry, looked up): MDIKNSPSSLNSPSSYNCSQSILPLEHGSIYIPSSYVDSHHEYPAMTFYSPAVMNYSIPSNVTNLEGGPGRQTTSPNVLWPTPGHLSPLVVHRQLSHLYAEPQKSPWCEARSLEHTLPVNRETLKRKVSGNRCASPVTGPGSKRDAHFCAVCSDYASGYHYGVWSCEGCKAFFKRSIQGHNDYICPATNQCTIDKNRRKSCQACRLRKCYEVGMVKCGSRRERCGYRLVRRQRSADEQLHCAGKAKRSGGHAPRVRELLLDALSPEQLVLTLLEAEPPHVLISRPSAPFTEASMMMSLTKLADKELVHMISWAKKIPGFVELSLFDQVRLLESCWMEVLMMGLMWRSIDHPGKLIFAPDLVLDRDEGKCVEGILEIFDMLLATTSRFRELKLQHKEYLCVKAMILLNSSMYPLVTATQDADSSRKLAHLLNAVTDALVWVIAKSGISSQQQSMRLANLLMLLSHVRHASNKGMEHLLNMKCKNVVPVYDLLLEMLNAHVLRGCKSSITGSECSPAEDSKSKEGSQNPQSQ
Thyrotropin receptor (Homo sapiens), sequence (P16473 whole entry, looked up): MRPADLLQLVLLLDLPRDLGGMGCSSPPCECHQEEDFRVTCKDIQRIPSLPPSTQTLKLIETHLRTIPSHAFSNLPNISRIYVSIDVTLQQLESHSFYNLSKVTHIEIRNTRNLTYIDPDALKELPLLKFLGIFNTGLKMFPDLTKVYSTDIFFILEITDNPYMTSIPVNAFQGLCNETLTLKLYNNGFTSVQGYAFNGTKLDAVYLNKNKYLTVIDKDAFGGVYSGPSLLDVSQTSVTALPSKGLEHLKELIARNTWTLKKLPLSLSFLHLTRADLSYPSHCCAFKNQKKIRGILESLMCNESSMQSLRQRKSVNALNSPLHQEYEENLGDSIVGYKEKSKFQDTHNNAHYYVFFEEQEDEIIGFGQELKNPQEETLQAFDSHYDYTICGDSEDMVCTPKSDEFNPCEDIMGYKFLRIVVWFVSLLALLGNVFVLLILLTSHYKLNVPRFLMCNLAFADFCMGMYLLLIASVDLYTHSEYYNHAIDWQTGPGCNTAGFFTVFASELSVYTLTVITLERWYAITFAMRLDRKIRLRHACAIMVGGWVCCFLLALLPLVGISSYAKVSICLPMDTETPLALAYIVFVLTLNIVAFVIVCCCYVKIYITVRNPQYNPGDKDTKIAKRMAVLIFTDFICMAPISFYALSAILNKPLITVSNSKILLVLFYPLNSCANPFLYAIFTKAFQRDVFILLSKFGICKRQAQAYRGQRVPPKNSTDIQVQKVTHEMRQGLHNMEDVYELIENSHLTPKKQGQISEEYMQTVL

CCCOC(=O)C(C)O (configuration not stated)
not listed: [18] | [19] | [20]
inactive: all other assays above

Oc1ccccc1-c1nnco1
not listed: [12] | [15] | [19] | [20]
inactive: all other assays above

O=C(O)Cc1ccc(Cl)cc1Cl
not listed: [10] | [19] | [20]
inactive: all other assays above

CCC(CC)CO
not listed: [11] | [12] | [20]
inactive: all other assays above

CC(C)(C)NC(N)=O
not listed: [13] | [19] | [20]
inactive: all other assays above

C=C(C)C1CCC(C)(O)CC1 (configuration not stated)
not listed: [20]
inactive: all other assays above

CC(=O)NCc1c(I)c(NC(C)=O)c(I)c(C(=O)O)c1I
not listed: [19]
inactive: all other assays above

O=C(NCCc1c[nH]c2ccccc12)c1cccnc1
not listed: [5] | [13] | [19]
inactive: all other assays above

OCCC(F)(F)C(F)(F)C(F)(F)C(F)(F)C(F)(F)C(F)(F)C(F)(F)C(F)(F)F
not listed: [12] | [17] | [18] | [19] | [20]
inactive: all other assays above

CC(C)(C)c1nnc(NS(=O)(=O)c2ccc(N)cc2)s1
not listed: [20]
inactive: all other assays above

Cc1cc(C(C)(C)C)c(O)c(C)c1CC1=NCCN1
not listed: [19]
inactive: all other assays above

CC(C(=O)O)c1ccc2c(c1)CC(=O)c1ccccc1S2 (configuration not stated)
not listed: [11] | [12] | [15] | [18] | [19]
inactive: all other assays above

CC(=O)OC(C)OC(=O)C(C)c1ccc(-c2ccccc2)c(F)c1 (configuration not stated)
not listed: [13]
inactive: all other assays above

CC(C)NCC(O)COc1ccc(COCCOC(C)C)cc1 (configuration not stated)
inactive: all assays above

COc1ccc2nc(SCc3ncc(C)c(OC)c3C)[nH]c2c1
not listed: [11] | [12] | [14] | [20]
inactive: all other assays above
